Measured values from PubChem BioAssay.
Active and inactive are the calls of the source.

How the values were obtained:
[1] = tested on: PRMT1 (protein arginine N-methyltransferase 1); test: PRMT1 binders on small-molecule microarrays, primary screen, biochemical, small-molecule microarray, 635 nm fluorescence (AID 1088); details: small-molecule microarray binding, higher = more signal;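 further: binding of Prmt1 protein to compounds spotted on small-molecule microarray slides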
[2] = yeast growth modulation, basal conditions, primary screen, YJM789 clinical isolate, OD600, 24 h (AID 1089);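 further: growth of clinical yeast isolate S. cerevisiae YJM 789 seeded 1000 cells per well; test concentration not given here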; details: S. cerevisiae YJM789 growth, higher = more signal, called active from +8 up or from −8 down
[3] = fission yeast growth modulation, primary screen, strain 972, OD600, 24 h, no modulator (AID 1090);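 further: basal condition with compound alone and no growth modifier present; test concentration not given here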; details: S. pombe 972 growth, higher = more signal, called active from +8 up or from −8 down
[4] = S. cerevisiae growth modulation with rapamycin, primary screen, strain BY4716, OD600, 96 h (AID 1091); details: higher = more signal, called active from +8 up or from −8 down; further: test concentration not given here
[5] = target: Torsin-1A-interacting protein 2 (Homo sapiens) (UniProt Q8NFQ8); test: LULL1 binders on small-molecule microarray, primary screen, cell lysate, human LULL1 lysate, 635/667 nm fluorescence (AID 1092); details: hLULL1 lysate binding, 635 nm fluorescence, higher = more signal;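 further: probe is lysate of COS7 cells overexpressing human LULL1; score merges per-feature 667 nm fluorescence with signal-to-noise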
[6] = E. coli growth modulation, two-sided OD650, primary screen, E. coli filamentation project, strain DRC41, 24 h (AID 1093); details: OD650, 24 h, higher = more signal, called active from +8 up or from −8 down;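 further: MC1000 strain lacking acrAB efflux and sulA so SOS filamentation is blocked; test concentration not given here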
[7] = small-molecule microarray binders of probe aLefty2, primary screen, biochemical, biotinylated probe, 635/667 nm fluorescence (AID 1094); details: higher = more signal;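 further: score merges spot fluorescence near 667 nm with spot signal-to-noise ratio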
[8] = tested on: Noggin (protein binding on small-molecule microarray); test: Noggin binders on small-molecule microarray, primary screen, biochemical, 635/667 nm fluorescence (AID 1095); details: 635 nm fluorescence, higher = more signal;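 further: score merges 667 nm feature fluorescence with signal to noise over triplicate slides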
[9] = target: Neurogenic locus notch homolog protein 3 (Homo sapiens) (UniProt Q9UM47); test: NOTCH3 binders on small-molecule microarray, primary screen, biochemical, 635/667 nm fluorescence (AID 1096); details: NOTCH3 binding, 635 nm fluorescence, higher = more signal
[10] = small-molecule microarray binders of probe aEGFR, primary screen, biochemical, biotinylated probe, 635/667 nm fluorescence (AID 1097); details: higher = more signal;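 further: probe is a biotinylated anti-EGFR antibody binding compounds printed on slides; score combines fluorescence near 667 nm and signal to noise of each spot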
[11] = tested on: Plasmodium falciparum Sir2 (PF13_0152, Sir2A); test: pfSir2 binders on small-molecule microarrays, primary screen, biochemical, small-molecule microarray, 635 nm fluorescence (AID 1098); details: small-molecule microarray binding, fluorescence 635 nm; higher = more signal;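 further: score merges spot fluorescence intensity with its signal-to-noise ratio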
[12] = small-molecule microarray binders of probe aDKK1, primary screen, biochemical, biotinylated probe, 635/667 nm fluorescence (AID 1099); details: higher = more signal;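 further: score merges 667nm spot fluorescence with signal to noise across triplicate slides; reference of the scale not given here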
[13] = small-molecule microarray binders of probe aCHRDL2, primary screen, biochemical, biotinylated probe, 635/667 nm fluorescence (AID 1100); details: higher = more signal
[14] = splicing luciferase reporter signal modulators, primary screen, spliceosome inhibition project, cell-based, HEK293, splice +/- reporter (AID 1101); details: luminescence, 24 h, higher = more signal, called active from +8 up or from −8 down;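 further: HEK293 cells carrying a splicing-competent luciferase reporter gene; test concentration not given here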
[15] = target: Fibroblast growth factor 10 (Homo sapiens) (UniProt O15520); test: FGF10 binders on small-molecule microarrays, primary screen, biochemical, small-molecule microarray, 635 nm fluorescence (AID 1102); details: FGF10 binding, fluorescence 635 nm, higher = more signal
[16] = tested on: glycogen synthase kinase-3 (GSK3A per assay name; protocol says GSK3B); test: GSK3 binders on small-molecule microarrays, primary screen, biochemical, small-molecule microarray, 635 nm fluorescence, GSK3A (AID 1103); details: small-molecule microarray binding, fluorescence 635 nm; higher = more signal; further: the record names both GSK3A and GSK3B
[17] = target: Epidermal growth factor receptor (Homo sapiens) (UniProt P00533); test: EGFR binders on small-molecule microarrays, primary screen, biochemical, small-molecule microarray, 635 nm fluorescence (AID 1104); details: EGFR binding, higher = more signal;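 further: score merges 667 nm emission intensity with spot signal to noise over triplicate slides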
[18] = target: Follistatin-related protein 3 (Homo sapiens) (UniProt O95633); test: FSTL3 binders on small-molecule microarrays, primary screen, biochemical, small-molecule microarray, 635 nm fluorescence (AID 1105); details: FSTL3 binding, higher = more signal;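 further: score merges emission near 667 nm and signal to noise per printed spot across three slides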
[19] = target: Dickkopf-related protein 1 (Homo sapiens) (UniProt O94907); test: DKK1 binders on small-molecule microarrays, primary screen, biochemical, small-molecule microarray, 635 nm fluorescence scan (AID 1106); details: DKK1 binding, higher = more signal;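 further: score merges emission near 667 nm with signal to noise over three replicate slides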
[20] = tested on: Inhibin beta A chain (activin A); test: INHBA (activin A) binders on microarrays, primary screen, biochemical, small-molecule microarray, 635 nm fluorescence scan (AID 1107); details: small-molecule microarray binding, higher = more signal;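 further: mouse activin A protein probed at 4.33 µg/mL on printed slides; score merges bound-protein fluorescence near 667 nm with spot signal-to-noise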

Chain of Dickkopf-related protein 1 (Homo sapiens) (O94907 whole entry, looked up): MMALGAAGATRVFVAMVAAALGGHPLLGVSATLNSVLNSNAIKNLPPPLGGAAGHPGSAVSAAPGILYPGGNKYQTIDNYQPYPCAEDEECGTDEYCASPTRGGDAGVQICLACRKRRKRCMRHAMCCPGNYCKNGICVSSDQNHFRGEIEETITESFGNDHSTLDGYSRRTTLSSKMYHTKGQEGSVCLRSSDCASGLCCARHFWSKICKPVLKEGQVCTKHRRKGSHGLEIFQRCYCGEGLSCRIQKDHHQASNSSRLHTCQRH
Chain of Neurogenic locus notch homolog protein 3 (Homo sapiens) (Q9UM47 whole entry, looked up): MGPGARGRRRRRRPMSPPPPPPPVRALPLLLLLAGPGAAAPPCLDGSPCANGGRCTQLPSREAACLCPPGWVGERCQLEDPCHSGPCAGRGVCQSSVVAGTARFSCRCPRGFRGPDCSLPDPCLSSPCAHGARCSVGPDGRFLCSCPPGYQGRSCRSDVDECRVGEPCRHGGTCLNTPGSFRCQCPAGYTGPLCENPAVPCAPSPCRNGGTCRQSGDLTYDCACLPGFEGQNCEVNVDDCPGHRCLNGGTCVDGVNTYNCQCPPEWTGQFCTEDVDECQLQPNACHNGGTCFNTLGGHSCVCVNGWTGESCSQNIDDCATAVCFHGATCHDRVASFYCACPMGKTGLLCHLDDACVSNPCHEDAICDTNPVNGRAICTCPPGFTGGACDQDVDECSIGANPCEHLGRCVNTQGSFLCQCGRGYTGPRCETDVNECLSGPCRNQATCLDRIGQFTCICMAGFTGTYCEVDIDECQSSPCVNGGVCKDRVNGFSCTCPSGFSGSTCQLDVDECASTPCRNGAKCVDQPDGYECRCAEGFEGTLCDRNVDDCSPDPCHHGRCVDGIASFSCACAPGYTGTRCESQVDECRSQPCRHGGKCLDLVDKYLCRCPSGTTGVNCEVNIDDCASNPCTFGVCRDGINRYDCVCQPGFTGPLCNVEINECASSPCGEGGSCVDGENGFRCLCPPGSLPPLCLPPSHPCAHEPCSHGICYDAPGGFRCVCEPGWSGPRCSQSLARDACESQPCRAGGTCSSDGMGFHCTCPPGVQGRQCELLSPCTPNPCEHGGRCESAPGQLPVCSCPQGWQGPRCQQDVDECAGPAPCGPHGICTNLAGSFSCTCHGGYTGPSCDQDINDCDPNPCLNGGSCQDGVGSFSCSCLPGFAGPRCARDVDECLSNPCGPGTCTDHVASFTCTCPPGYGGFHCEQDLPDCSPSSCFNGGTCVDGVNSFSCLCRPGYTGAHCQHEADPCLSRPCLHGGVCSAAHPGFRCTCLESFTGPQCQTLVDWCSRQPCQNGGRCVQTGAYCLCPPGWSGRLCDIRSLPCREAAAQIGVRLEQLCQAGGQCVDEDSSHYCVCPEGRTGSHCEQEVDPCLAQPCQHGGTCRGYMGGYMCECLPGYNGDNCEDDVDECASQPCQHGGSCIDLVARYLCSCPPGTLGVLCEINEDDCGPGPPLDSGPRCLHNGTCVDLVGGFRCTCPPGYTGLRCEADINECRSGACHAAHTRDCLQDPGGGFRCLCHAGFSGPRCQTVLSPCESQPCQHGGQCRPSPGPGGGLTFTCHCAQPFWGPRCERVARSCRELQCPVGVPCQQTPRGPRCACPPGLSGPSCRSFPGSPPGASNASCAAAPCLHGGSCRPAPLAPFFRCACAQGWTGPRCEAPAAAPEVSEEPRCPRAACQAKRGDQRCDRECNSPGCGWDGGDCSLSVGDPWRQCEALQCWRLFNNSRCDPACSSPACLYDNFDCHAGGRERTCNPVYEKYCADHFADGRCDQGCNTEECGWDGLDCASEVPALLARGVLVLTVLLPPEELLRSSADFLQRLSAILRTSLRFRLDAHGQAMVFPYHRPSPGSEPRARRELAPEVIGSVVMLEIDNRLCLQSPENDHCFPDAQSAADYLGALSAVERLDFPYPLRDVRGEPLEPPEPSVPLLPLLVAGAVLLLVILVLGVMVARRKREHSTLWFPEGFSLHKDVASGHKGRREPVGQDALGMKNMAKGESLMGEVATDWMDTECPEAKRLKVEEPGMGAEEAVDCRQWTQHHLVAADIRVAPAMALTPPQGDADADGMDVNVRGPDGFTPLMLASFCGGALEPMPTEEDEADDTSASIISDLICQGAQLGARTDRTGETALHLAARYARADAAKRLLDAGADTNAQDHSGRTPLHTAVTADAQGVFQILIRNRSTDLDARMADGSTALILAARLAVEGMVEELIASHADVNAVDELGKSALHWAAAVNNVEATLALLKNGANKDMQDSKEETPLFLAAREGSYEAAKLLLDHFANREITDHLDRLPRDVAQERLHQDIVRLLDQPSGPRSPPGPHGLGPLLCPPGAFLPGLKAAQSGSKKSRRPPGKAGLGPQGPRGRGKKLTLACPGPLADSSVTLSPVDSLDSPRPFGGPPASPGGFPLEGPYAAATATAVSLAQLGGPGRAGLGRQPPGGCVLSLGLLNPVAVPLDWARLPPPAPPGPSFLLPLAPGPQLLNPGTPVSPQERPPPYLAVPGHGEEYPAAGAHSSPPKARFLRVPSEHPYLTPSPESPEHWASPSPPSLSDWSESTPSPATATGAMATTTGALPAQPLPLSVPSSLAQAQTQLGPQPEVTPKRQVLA
Chain of Follistatin-related protein 3 (Homo sapiens) (O95633 whole entry, looked up): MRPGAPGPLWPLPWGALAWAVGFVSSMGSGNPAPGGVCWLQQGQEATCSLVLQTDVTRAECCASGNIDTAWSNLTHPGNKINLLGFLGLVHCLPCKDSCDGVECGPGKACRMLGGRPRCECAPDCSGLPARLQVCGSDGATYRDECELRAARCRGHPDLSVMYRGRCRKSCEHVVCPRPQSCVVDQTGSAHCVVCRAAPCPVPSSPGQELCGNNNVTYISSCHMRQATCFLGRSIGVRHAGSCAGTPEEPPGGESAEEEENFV
Chain of Epidermal growth factor receptor (Homo sapiens) (P00533 whole entry, looked up): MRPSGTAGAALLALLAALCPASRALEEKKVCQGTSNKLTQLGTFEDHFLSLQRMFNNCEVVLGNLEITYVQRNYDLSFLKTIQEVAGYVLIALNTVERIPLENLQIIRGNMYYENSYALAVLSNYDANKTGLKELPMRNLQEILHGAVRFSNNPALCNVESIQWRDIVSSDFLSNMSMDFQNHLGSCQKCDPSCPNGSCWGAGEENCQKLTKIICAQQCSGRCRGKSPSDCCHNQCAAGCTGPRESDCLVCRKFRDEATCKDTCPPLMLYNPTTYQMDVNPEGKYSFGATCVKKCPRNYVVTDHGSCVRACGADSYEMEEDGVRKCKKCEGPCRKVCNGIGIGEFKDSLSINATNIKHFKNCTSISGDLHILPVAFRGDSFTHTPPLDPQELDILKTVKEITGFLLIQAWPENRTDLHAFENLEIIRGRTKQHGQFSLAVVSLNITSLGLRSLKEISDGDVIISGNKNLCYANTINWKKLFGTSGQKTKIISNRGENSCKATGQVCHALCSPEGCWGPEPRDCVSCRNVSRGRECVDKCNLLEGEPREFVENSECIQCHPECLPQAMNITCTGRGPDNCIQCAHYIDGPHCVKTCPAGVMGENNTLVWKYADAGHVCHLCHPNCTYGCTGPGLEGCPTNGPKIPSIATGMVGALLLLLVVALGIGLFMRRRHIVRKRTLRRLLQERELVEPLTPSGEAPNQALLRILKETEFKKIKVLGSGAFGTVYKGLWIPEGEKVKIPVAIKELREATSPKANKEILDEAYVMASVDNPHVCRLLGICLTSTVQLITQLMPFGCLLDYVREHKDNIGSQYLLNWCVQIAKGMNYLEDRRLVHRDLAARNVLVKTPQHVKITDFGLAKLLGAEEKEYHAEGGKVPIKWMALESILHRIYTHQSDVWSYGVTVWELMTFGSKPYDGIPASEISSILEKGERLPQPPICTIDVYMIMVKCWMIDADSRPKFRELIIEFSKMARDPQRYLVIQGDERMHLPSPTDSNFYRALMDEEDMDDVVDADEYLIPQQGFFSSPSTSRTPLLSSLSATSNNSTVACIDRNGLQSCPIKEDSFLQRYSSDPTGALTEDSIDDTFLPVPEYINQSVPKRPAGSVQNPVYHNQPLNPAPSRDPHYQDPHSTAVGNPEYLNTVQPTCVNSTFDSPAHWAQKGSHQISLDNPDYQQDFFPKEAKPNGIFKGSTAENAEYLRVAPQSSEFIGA
Chain of Fibroblast growth factor 10 (Homo sapiens) (O15520 whole entry, looked up): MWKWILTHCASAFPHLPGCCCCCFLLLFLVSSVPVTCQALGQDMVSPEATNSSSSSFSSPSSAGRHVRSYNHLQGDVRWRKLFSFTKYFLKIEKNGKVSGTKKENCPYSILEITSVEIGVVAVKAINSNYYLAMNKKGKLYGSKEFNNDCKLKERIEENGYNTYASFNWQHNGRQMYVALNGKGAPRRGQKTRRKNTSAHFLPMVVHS
Chain of Torsin-1A-interacting protein 2 (Homo sapiens) (Q8NFQ8 whole entry, looked up): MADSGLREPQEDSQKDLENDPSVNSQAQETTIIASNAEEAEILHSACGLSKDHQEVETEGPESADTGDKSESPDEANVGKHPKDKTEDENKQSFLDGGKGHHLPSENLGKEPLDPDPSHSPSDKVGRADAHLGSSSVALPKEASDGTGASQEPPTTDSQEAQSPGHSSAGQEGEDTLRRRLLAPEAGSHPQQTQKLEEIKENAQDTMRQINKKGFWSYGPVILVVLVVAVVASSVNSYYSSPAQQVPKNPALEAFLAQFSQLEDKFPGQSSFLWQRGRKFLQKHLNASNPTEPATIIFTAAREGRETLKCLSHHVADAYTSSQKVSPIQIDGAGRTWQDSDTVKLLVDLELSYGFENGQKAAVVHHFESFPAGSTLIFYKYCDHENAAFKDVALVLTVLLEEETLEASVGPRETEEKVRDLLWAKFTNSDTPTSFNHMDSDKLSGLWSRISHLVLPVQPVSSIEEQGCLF

Row | SMILES | composite z-score [1] | z-score [2] | z-score [3] | z-score [4] | composite z-score [5] | z-score [6] | composite z-score [7] | composite z-score [8] | composite z-score [9] | composite z-score [10] | composite z-score [11] | composite z-score [12] | composite z-score [13] | z-score [14] | composite z-score [15] | composite z-score [16] | composite z-score [17] | composite z-score [18] | composite z-score [19] | composite z-score [20]
1 | CC(C)N1C(=O)C[C@@](C(=O)NC2CC2)(c2ccc([N+](=O)[O-])cc2)[C@H]1c1ccc(CO)cc1 | 0.978 | -0.195 (inactive) | -1.08 (inactive) | 0.601 (inactive) | 3.25 | 0.718 (inactive) | 0.0702 | -1.15 | -0.46 | -0.281 | -0.66 | 0.34 | 0.993 | -1.34 (inactive) | -0.576 | -0.3 | -1.18 | -1.1 | -0.674 | -1.48
2 | Cn1cccc1C(O)C1C=CC2C(=O)N(c3ccccc3)C(=O)C2N1Nc1ccccc1 (stereo not given) | 1.56 | 0.537 (inactive) | 0.445 (inactive) | 0.566 (inactive) | 3.37 | -0.598 (inactive) | 0.27 | 0.781 | 1.02 | 0.0651 | 1.19 | 0.966 | 1.04 | -0.441 (inactive) | 1.3 | 1.27 | 0.671 | 1.41 | 0.456 | 0.865
3 | C=CC[C@@H](OC(=O)Nc1ccc(OC)cc1)c1ccc(O)c(F)c1 | 0.349 | -23.4 (active) | -20.3 (active) | -2.74 (inactive) | 2.09 | 0.92 (inactive) | -0.146 | -0.488 | -0.6 | -0.241 | 1.69 | -0.0015 | 0.74 | -1.95 (inactive) | -0.549 | -0.363 | -1.2 | -0.741 | -0.658 | 0.19
4 | [N-]=[N+]=Nc1ccccc1C[C@@]1(C(N)=O)N=C(c2ccc(OCCCO)cc2)O[C@@H]1c1ccccc1N=[N+]=[N-] | 0.319 | -0.974 (inactive) | -1.01 (inactive) | -0.933 (inactive) | 2.05 | 0.905 (inactive) | 0.281 | -0.467 | 0.0955 | 0.639 | 0.749 | 1.14 | 0.974 | -1.36 (inactive) | -0.24 | 0.385 | 0.181 | -0.199 | -0.459 | 1.46
5 | O=C(NCCN1CCOCC1)[C@@H]1c2ccccc2C(=O)N(C2Cc3ccccc3C2)[C@H]1c1ccc(CO)cc1 | 0.925 | -2.95 (inactive) | -0.534 (inactive) | -0.979 (inactive) | 3.2 | 1.78 (inactive) | -0.0145 | -0.398 | 0.123 | -0.214 | 0.909 | 0.0974 | 0.852 | -1.38 (inactive) | -0.223 | 1.05 | -0.812 | -0.414 | -0.666 | -0.363
6 | C=C(C(=O)CC[C@H](OC(=O)c1ccccc1-c1ccccc1C(=O)O)c1cccc(OCCO)c1)C(C)C | 0.0697 | 0.521 (inactive) | -0.561 (inactive) | -0.518 (inactive) | -0.138 | -0.164 (inactive) | -0.191 | 0.437 | 0.324 | -0.18 | 0.627 | 0.414 | -0.265 | -0.369 (inactive) | 0.353 | -0.418 | -0.803 | 0.0151 | 0.0159 | 0.495
7 | C=CCN1Cc2ccccc2[C@@H]2OC(c3ccc(OCCCO)cc3)=N[C@]2(CC=C)C1=O | 1.57 | -0.98 (inactive) | -2.8 (inactive) | -0.926 (inactive) | 3.15 | 0.924 (inactive) | 0.188 | 1.84 | 1.03 | 0.434 | 1.5 | 2.15 | 1.07 | -1.25 (inactive) | 0.862 | 1.22 | 0.724 | 1.48 | 1.33 | 1.68
8 | CCCC=C(CCC)[C@@H](NC(=O)C(C)(C)C)c1ccc(C(=O)OC)cc1 | 0.0225 | 0.647 (inactive) | 1.51 (inactive) | 1.68 (inactive) | 3.12 | -0.447 (inactive) | 0.498 | -0.383 | 0.803 | -0.0023 | -0.0973 | 1.13 | 1.06 | -0.58 (inactive) | -0.129 | -0.107 | -0.0375 | 0.11 | -0.58 | 0.757
9 | C=CCNC(=O)[C@@H]1[C@H]2C(=O)O[C@H](c3ccccc3)[C@H](c3ccccc3)N2[C@H](c2ccccc2OCCO)[C@@]12C(=O)Nc1ccc(C#CCCO)cc12 | 1.55 | 1.31 (inactive) | -1.46 (inactive) | 3.43 (inactive) | 2.3 | -0.372 (inactive) | -0.106 | 1.23 | 0.686 | -0.165 | 0.124 | -0.332 | 0.178 | -1.06 (inactive) | 0.95 | 0.773 | 0.954 | 1.04 | 1.49 | 0.65
10 | CC(C)NC(=O)[C@@]1(c2ccc([N+](=O)[O-])cc2)CC(=O)N(C2CCCCC2)[C@@H]1c1ccc(CO)cc1 | 1.54 | 0.359 (inactive) | 0.52 (inactive) | -0.55 (inactive) | 2.85 | 1.07 (inactive) | -0.271 | 1.77 | 1.07 | -0.296 | 1.49 | -0.723 | 0.0339 | 0.458 (inactive) | 1.23 | 0.645 | 0.0344 | 1.04 | 0.214 | -0.0249
